Experiment [1] deals with 5'-AMP-activated protein kinase catalytic subunit alpha-2 (Homo sapiens) (UniProt P54646). To be noted: at 1 µM.
Experiment [2] addresses T1, NUAK family SNF1-like kinase 1 (Homo sapiens) (UniProt O60285).
T1 sequence (whole entry): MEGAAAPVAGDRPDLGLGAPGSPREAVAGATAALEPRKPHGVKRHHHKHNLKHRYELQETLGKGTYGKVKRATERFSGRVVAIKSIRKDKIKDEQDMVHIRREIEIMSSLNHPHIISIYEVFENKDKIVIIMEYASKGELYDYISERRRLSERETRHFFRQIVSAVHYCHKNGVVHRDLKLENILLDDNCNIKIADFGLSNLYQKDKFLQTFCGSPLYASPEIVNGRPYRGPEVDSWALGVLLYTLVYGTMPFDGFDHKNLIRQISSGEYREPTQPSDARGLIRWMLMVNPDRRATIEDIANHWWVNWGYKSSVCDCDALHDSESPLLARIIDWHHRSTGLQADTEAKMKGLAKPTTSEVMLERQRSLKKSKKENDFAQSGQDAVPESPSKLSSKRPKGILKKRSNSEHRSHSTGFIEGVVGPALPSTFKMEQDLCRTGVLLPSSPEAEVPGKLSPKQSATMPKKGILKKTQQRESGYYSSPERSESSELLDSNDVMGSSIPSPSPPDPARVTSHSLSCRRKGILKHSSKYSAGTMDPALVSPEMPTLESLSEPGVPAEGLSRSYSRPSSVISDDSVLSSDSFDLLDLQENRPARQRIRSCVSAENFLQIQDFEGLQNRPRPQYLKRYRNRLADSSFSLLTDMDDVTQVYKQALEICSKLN
To be noted: at 0.1 µM.

In experiment [3] the target is T1, NUAK family SNF1-like kinase 1 (Homo sapiens). To be noted: at 1 µM.
In experiment [4] the target is T2, Serine/threonine-protein kinase BRSK1 (Homo sapiens) (UniProt Q8TDC3).
T2 sequence (whole entry): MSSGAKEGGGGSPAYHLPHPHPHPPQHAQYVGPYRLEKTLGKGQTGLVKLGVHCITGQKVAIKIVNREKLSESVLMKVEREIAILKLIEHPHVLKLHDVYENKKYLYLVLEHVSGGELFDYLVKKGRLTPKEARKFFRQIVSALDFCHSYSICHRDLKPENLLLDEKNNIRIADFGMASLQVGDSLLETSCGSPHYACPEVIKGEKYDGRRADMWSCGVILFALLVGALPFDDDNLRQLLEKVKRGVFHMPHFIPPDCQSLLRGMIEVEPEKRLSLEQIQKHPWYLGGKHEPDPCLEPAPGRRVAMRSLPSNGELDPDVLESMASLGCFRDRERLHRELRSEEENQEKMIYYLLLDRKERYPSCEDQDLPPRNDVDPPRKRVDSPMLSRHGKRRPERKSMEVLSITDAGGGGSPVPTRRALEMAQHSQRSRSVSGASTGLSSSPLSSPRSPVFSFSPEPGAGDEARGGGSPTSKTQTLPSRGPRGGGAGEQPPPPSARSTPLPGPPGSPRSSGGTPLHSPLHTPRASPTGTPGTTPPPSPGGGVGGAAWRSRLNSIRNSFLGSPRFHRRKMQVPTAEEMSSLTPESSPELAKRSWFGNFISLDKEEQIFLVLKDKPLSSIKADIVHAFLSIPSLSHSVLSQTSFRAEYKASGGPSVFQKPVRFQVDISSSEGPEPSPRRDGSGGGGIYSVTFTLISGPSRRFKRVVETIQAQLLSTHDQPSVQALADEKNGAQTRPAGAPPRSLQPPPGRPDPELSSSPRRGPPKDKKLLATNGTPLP
The conditions noted are these: at 0.1 µM.

Experiment [5] deals with T2, Serine/threonine-protein kinase BRSK1 (Homo sapiens). To be noted: at 1 µM.
Experiment [6] has as its target T3, Serine/threonine-protein kinase BRSK2 (Homo sapiens) (UniProt Q8IWQ3).
T3 sequence (whole entry): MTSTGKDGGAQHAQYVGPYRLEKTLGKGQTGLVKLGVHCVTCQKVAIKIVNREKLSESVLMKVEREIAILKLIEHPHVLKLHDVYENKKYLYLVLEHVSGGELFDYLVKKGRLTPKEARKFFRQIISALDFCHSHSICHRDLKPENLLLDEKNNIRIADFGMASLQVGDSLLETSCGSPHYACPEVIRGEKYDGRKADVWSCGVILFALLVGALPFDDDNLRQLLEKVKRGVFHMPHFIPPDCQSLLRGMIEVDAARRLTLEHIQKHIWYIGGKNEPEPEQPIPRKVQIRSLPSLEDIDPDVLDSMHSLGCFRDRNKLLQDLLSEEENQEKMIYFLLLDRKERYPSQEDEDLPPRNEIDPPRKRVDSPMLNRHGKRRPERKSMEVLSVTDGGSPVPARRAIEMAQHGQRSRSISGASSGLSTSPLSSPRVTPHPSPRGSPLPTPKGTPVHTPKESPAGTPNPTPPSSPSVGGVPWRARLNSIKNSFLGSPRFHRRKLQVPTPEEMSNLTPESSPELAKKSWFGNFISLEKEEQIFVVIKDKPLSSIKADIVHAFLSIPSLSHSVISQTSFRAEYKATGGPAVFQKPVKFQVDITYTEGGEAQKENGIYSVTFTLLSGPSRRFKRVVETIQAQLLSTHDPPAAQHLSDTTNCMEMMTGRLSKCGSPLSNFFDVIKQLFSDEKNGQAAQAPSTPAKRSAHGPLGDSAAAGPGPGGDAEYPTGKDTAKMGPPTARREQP
The conditions noted are these: at 0.1 µM.

For experiment [7], the target named is T3, Serine/threonine-protein kinase BRSK2 (Homo sapiens). To be noted: at 1 µM.
Experiment [8] has as its target Calcium/calmodulin-dependent protein kinase type 1D (Homo sapiens) (UniProt Q8IU85). The conditions noted are these: at 0.1 µM.
Experiment [9] shares this target. To be noted: at 1 µM.
Experiment [10] deals with Calcium/calmodulin-dependent protein kinase type II subunit alpha (Homo sapiens) (UniProt Q9UQM7). The conditions noted are these: at 0.1 µM.
Experiment [11] has the same target. The conditions noted are these: at 1 µM.
For experiment [12], the target named is Calcium/calmodulin-dependent protein kinase type II subunit delta (Homo sapiens) (UniProt Q13557). The conditions noted are these: at 0.1 µM.
For experiment [13] the target is unchanged. To be noted: at 1 µM.
The target of experiment [14] is T4, Calcium/calmodulin-dependent protein kinase type IV (Homo sapiens) (UniProt Q16566).
T4 sequence (whole entry): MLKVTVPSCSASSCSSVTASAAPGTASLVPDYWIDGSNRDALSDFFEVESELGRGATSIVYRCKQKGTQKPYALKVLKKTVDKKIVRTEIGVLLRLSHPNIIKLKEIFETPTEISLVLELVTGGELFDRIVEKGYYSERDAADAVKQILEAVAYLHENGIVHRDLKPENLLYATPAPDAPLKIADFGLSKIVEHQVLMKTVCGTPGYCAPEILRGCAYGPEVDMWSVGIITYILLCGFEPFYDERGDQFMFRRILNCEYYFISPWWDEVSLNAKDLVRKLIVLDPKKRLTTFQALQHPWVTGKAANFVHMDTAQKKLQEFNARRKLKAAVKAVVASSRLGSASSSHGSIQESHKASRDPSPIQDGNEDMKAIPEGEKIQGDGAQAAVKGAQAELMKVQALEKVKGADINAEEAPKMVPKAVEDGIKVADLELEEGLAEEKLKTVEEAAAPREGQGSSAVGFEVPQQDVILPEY
The conditions noted are these: at 0.1 µM.

In experiment [15] the target is T4, Calcium/calmodulin-dependent protein kinase type IV (Homo sapiens). The conditions noted are these: at 1 µM.
For experiment [16], the target named is T5, Serine/threonine-protein kinase Chk1 (Homo sapiens) (UniProt O14757).
T5 sequence (whole entry): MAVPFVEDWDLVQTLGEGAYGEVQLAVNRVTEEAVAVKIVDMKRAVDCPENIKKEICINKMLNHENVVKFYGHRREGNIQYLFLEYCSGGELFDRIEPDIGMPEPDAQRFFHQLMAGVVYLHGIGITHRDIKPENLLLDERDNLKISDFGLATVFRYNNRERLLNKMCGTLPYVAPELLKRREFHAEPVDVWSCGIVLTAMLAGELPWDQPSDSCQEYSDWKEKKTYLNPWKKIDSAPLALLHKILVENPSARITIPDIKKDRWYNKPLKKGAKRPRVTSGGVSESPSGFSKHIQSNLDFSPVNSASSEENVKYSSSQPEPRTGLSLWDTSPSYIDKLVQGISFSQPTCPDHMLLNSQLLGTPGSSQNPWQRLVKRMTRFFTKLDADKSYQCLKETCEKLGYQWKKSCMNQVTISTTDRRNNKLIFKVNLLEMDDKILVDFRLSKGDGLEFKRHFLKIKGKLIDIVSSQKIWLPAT
The conditions noted are these: at 0.1 µM.

The target in experiment [17] is T5, Serine/threonine-protein kinase Chk1 (Homo sapiens). The conditions noted are these: at 1 µM.
Experiment [18] addresses Serine/threonine-protein kinase Chk2 (Homo sapiens) (UniProt O96017). The conditions noted are these: at 0.1 µM.
For experiment [19] the target is unchanged. To be noted: at 1 µM.
In experiment [20] the target is Death-associated protein kinase 1 (Homo sapiens) (UniProt P53355). To be noted: at 0.1 µM.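 Further: reported figure is the mean inhibition of DAPK1.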
Sequence of Death-associated protein kinase 1 (Homo sapiens) (P53355 whole entry, looked up): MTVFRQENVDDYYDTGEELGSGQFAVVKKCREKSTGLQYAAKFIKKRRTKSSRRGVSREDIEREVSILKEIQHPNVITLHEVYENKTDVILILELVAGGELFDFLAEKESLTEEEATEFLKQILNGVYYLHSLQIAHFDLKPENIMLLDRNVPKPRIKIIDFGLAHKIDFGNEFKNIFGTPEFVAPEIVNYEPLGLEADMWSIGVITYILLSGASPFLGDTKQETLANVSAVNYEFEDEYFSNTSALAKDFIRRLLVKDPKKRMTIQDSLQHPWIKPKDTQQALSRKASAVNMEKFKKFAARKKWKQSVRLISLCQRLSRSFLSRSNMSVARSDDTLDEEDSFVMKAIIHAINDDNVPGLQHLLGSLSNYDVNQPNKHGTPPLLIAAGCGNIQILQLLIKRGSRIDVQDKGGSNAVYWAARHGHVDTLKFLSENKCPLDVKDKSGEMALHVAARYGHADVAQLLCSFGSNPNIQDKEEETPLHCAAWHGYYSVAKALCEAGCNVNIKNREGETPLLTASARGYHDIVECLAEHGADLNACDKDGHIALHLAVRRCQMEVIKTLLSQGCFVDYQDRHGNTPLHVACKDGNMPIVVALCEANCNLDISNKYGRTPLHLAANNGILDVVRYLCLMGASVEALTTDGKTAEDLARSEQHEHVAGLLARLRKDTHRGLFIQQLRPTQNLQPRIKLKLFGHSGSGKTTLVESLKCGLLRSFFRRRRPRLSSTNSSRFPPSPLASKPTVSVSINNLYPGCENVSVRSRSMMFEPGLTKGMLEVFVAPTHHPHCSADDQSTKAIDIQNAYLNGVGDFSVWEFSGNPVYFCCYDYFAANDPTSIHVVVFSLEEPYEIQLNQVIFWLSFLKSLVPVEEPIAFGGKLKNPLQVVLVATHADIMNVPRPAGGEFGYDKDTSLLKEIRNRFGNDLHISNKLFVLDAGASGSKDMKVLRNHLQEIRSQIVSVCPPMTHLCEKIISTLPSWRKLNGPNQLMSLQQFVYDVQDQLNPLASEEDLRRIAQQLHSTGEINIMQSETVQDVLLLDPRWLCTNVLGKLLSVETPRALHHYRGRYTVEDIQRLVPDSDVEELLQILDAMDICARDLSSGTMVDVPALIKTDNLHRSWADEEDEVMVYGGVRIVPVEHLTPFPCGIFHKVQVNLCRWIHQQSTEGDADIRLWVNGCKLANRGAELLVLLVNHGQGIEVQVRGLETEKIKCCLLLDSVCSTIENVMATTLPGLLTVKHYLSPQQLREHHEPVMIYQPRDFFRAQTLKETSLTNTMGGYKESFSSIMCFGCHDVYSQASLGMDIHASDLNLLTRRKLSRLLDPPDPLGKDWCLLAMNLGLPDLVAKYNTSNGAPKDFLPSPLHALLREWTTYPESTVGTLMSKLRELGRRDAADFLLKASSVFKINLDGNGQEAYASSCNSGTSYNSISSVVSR

Sequence of Calcium/calmodulin-dependent protein kinase type II subunit alpha (Homo sapiens) (Q9UQM7 whole entry): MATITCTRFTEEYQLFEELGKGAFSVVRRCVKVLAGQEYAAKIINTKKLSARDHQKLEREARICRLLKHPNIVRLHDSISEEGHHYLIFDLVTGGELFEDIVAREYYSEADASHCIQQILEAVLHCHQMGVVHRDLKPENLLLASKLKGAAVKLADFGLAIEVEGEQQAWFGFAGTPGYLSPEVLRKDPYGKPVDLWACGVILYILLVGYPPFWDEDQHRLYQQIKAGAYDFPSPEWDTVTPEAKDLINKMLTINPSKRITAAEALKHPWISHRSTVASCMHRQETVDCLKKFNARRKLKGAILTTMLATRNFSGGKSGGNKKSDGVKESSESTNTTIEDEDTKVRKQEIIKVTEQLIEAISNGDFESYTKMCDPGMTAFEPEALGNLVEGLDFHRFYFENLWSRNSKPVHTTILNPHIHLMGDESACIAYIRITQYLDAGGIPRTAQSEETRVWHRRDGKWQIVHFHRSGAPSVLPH
Sequence of Calcium/calmodulin-dependent protein kinase type II subunit delta (Homo sapiens) (Q13557 whole entry): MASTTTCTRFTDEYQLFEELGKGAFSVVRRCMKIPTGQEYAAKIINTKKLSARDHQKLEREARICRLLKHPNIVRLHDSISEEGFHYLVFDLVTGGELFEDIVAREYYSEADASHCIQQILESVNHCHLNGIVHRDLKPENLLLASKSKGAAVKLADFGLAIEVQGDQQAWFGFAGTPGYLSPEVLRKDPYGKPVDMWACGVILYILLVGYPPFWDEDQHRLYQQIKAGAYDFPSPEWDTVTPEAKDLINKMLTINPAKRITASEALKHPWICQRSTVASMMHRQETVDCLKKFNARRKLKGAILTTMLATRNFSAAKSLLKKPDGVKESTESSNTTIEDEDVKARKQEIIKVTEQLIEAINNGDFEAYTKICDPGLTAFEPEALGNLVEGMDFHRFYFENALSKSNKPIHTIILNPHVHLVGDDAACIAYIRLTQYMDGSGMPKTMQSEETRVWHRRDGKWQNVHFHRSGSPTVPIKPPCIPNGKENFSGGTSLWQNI
Sequence of Calcium/calmodulin-dependent protein kinase type 1D (Homo sapiens) (Q8IU85 whole entry, looked up): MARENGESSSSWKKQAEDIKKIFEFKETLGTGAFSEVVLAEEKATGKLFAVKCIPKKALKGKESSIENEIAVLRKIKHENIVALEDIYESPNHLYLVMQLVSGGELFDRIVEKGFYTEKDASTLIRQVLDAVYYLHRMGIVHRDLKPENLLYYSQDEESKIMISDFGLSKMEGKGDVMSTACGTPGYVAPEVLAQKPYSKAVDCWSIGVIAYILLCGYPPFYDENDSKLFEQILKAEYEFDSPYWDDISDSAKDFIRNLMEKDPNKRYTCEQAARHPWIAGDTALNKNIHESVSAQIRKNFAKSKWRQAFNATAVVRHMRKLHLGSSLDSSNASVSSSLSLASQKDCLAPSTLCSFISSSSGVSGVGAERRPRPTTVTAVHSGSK
Sequence of Serine/threonine-protein kinase Chk2 (Homo sapiens) (O96017 whole entry): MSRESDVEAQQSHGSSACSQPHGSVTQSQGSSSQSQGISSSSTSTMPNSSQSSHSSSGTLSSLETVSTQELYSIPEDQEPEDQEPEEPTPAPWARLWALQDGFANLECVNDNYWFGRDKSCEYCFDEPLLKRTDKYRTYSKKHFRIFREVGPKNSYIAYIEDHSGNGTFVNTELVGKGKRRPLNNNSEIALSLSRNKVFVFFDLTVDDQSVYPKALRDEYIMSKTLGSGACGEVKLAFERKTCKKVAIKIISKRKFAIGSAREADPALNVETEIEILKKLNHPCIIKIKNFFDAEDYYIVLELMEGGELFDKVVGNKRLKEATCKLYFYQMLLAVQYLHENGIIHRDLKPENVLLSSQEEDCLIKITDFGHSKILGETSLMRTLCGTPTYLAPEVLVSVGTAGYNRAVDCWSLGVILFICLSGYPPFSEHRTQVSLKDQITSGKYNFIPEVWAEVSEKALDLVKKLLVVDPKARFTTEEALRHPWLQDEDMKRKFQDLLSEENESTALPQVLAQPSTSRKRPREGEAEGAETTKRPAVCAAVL
Sequence of 5'-AMP-activated protein kinase catalytic subunit alpha-2 (Homo sapiens) (P54646 whole entry, looked up): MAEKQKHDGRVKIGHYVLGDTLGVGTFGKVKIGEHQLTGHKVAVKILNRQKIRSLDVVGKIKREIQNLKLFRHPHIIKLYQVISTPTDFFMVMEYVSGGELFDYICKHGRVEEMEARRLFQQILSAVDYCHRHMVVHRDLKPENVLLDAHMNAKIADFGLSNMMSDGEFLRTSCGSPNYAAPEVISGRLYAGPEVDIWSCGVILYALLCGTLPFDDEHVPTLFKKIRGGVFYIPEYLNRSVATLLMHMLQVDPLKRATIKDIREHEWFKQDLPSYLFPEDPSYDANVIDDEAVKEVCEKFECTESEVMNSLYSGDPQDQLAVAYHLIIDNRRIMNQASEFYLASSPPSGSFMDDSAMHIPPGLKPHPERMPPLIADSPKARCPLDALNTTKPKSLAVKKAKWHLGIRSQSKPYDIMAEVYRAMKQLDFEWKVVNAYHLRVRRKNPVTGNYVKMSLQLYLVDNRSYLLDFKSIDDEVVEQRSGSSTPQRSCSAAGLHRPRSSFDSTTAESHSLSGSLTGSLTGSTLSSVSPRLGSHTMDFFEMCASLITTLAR

As for `NCc1ccc(-c2nc(-c3ccc(Cl)c(O)c3)c(-c3ccncc3)[nH]2)cc1`, the inhibition in experiment [1] was 3.06%; in [2] it was 1.84%; in experiment [3] it was 3.79%; in experiment [4] it was 0.1%; in [5], 0.59%; in experiment [6], -0.21%. The inhibition in experiment [7] is 1.33%; in [8] it was 0.15%; in experiment [9], 0.23%; in [10] it was 0.76%; in experiment [11], 2.11%; in experiment [12], -0.18%. The inhibition in [13] is 2.12%; in experiment [14], 0.6%; in experiment [15] it was 0.53%; in experiment [16], -0.88%; in experiment [17] it was 2.53%; in experiment [18], -0.52%. For the same compound, the values for the inhibition in experiment [19] and in [20] were 0.67% and 0.81%, respectively.

For `N#Cc1c(NC(=O)c2cccc3ccccc23)sc2c1CCCC2`, the inhibition was 5.58% in experiment [1]; 1.58% in experiment [2]; 2.23% in experiment [4]; 3.56% in [5]; 1.18% in [6]; 6.1% in [7]. In addition, the inhibition in experiment [8] worked out at 1.08%; in [9], 2.77%; in experiment [10], 1.29%; in experiment [11], 1.93%; in [12], 2.34%; in [13], 4.57%. Further, the inhibition amounted to 2.05% in experiment [14]; 1.58% in [15]; 7.17% in experiment [16]; 10.4% in [17]; 6.18% in experiment [18]; 6.56% in [19]. In addition, the inhibition in [20] came out at 8.89%.

As to `CS(=O)(=O)CCNCc1nc(-c2ccc3ncnc(Nc4ccc(F)c(Cl)c4)c3c2)cs1`, the inhibition in [1] is 1.32%; in experiment [2], 2.92%; in experiment [3] it was 2%; in experiment [4], 0.92%; in [5], 1.59%; in experiment [6], 2.32%. For the same compound, the inhibition in [7] stood at 6.52%; in experiment [8], 1.26%; in experiment [9], 1.23%; in experiment [10], 5.16%; in experiment [11], 3.45%; in [12] it was 1.76%. For the same compound, the inhibition in experiment [13] is 3.83%; in experiment [14], -0.31%; in [15], 0.31%; in experiment [16], 2.71%; in experiment [17], 3.9%; in experiment [18], -0.4%. Besides, the values for the inhibition in experiment [19] and in experiment [20] were 1.15% and 4.88%, respectively.

The values are drawn from ChEMBL document CHEMBL1961873, “Compounds: GSK PKIS; Assays: Nanosyn kinase panel” (2012).
